Screens deposited in PubChem by National Center for Advancing Translational Sciences (NCATS).
Sampled rows, rich in hits. Any-hit rate of the full collection: about 9.4%.
ELG1 DNA repair: blocks ELG1-dependent DNA repair in HEK293T cells. actives 2.3% (n = 330,000). HEK293T ELG1-luciferase reporter, luminescence, 16 h; DNA damage induced by 5-fluorouridine. Potency, µM (top dose mostly 46.1 µM), for inactives: at the highest dose activity change, negative = inhibition, most hits filed as inhibitors; also: % is scaled to controls: 0 for no effect and ±100 for the full control effect; nearly all actives have a fitted effect of over 55% in size
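Step one: seed 2,000 cells per well. Step two: pin-transfer compound or DMSO alongside 5-fluorouridine. Step three: incubate 16 hr, 37 °C, 5% CO2. Step four: add ONE-Glo, wait 30 min, read luminescence.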
SMN2 splice enh: SMN2 splice variant enhancement | actives 2.8% (n = 210,000) | Potency, µM (series often up to 46.1 µM), for the others: top-dose activity change, positive = activation, most hits filed as activators | AID 1458 | HEK293 SMN2-luciferase splicing reporter, luminescence, 30-36 h; also: % of control where 0% means no effect; nearly all actives have a fitted effect of over 55% in size
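HEK293 cells carry an SMN2 minigene-luciferase reporter in which exon 7 inclusion puts luciferase in frame. Cells were seeded at 2000 cells/well, attached for 10-12 hours, then exposed to compounds for 30-36 hours at 37C before ONE-Glo luminescence.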
NPC1 prom act: activators of NPC1 promoter | Huh7 NPC1 promoter luciferase reporter, 24 h | Potency, µM (series often up to 9.22 µM), for inactives: top-dose activation, usual class: activators | actives 2.4% (n = 320,000); also: % of control where 0% means no effect; nearly all actives have a fitted effect of over 60% in size
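Stably transfected Huh7 (NPC1 promoter→luciferase), 1500 cells/well in Opti-MEM + 10% FBS, 2 h settle, then compound 24 h at 37 °C. Luminescence after 10 min with Amplite reagent.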
FLuc counter: counter-screen for miR-21 project: firefly luciferase inhibitors or activators; P08659; purified FLuc, Km substrates, luminescence inhibition; Potency, µM (highest dose often 57.5 µM), for the others: at the top dose activity change, negative = inhibition, hits mostly inhibitors; actives 6.9% (n = 360,000);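 also: plate controls were vehicle for no effect and reference inhibitor for full effect; nearly all actives have a fitted effect of over 55% in size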
Target sequence (P08659 whole entry, looked up): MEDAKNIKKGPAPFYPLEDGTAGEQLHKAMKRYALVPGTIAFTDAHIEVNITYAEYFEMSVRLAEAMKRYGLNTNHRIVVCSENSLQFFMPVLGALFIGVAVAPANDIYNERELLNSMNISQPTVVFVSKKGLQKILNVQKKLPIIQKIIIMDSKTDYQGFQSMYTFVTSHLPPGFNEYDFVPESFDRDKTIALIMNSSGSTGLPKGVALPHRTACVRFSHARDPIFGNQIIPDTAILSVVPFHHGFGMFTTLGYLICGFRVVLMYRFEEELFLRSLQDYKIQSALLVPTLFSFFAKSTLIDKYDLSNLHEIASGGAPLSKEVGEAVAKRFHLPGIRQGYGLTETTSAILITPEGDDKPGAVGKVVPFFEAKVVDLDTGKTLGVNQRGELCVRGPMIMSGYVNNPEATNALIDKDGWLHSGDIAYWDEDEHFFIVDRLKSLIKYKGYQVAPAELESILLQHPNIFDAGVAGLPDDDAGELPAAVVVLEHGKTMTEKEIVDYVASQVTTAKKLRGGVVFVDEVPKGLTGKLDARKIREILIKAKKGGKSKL
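Purified P. pyralis luciferase (10nM final) with 10uM D-luciferin and 10uM ATP (Km levels) in 50mM Tris acetate pH 7.5, 10mM Mg acetate, 0.01% Tween-20, 0.05% BSA; qHTS 6-point titration, ~60 µM downward; luminescence read.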
ELG1 genotox: inducers of genotoxicity in HEK293T ELG1-luciferase cells; AID 504466; HEK293T ELG1-luciferase reporter, luminescence, 16 h; actives 1.3% (n = 330,000); Potency, µM (doses to about 46 µM), without a hit: at the highest dose activity change, positive = activation, most hits filed as activators; also: % of control where 0% means no effect; nearly all actives have a fitted effect of over 60% in size
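ELG1-luciferase HEK293T cells, 2,000/well; compound pinned in; 16 hr, 37 °C, 5% CO2; ONE-Glo, 30 min RT; luminescence on CCD imager.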
Rab9 promoter act: Rab9 promoter activation | Huh7 Rab9 promoter-luciferase reporter, luminescence, 24 h | Potency, µM (series often up to 9.22 µM), for inactives: at the top dose activation, negative = inhibition, most hits filed as activators | AID 485297 | actives 2.8% (n = 320,000); also: % of control where 0% means no effect; nearly all actives have a fitted effect of over 60% in size
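Steps: seed 1500 Huh7 Rab9-luc cells per well, rest 2 h at 37 °C; add compound in DMSO; incubate 24 h; add luciferase reagent, 10 min ambient; read luminescence.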
* hit, by the source's call; ? = inconclusive; . = no result given; [ ] = dose if it differs, or a comment. Calls follow the shape of the dose curve; as a rule, active = well fitted curve in the direction sought with a large enough effect; inconclusive = small, poorly fitted or top-dose-only effect, or another doubt; inactive = no such curve, though single readings can be large; an effect the other way counts as inactive or inconclusive. Potency is read from the fitted curve at half-maximal effect.

SMILES | ELG1 DNA repair | SMN2 splice enh | NPC1 prom act | FLuc counter | ELG1 genotox | Rab9 promoter act
Cc1ccc(C(C)C)c(OCC(=O)Nc2ccc(N3CCOCC3)cc2N2CCOCC2)c1 | 18µM* | . | -7% | 6% | -6% | -10%
CCc1ccc(C(=O)COC(=O)c2cc([N+](=O)[O-])ccc2NCCO)cc1 | 15µM* | -17% | 15% | ? | 0% | 0%
O=C(O)c1ccccc1SCc1cn2cc(Br)ccc2n1 | ? | ? | ? | 9.5µM* | ? | ?
CCC/C=N/Nc1nnc(Cc2ccc(OC)c(OC)c2)c(=O)[nH]1 | 2% | . | 0% | -2% | -2% | 1%
COc1ccc(Cl)cc1NC(=O)c1cnc(N2CCCCC2)c2ccccc12 | . | . | . | 7% | . | .
O=C1c2ccccc2C(=O)c2c(NC3CCCCC3)ccc(Nc3ccc(S(=O)(=O)O)cc3)c21 | . | -19%[9.22 µM] | . | . | . | .
CCn1cc(CNCc2cn(C)nc2-c2ccc(C3CCCCC3)cc2)cn1 | -1% | . | -2% | 15µM* | 0% | -2%
COc1cccc(C(=O)NCCSc2ccc(F)cc2)c1 | ? | 13µM* | ? | 19µM* | 18% | ?
CC(=O)c1ccc(N2CCN(C(=O)CCC(=O)Nc3ccc4nc(N5CCCCC5)cc(C)c4c3)CC2)cc1 | . | 0% | . | ? | . | .
CCc1ccc(NC(=O)C(=O)NCC(c2cccnc2)N2CCN(c3ccc(F)cc3)CC2)cc1 (centres undefined) | . | . | . | -3% | . | .
O=C(NCc1cccs1)C(=O)NCC1OCCCN1S(=O)(=O)c1ccccc1 (centres undefined) | 20% | 5.6µM* | -7% | 5% | -1% | 0%
Cc1ccc2oc(-c3ccc(C)c(NC(=O)/C=C/c4ccco4)c3)nc2c1 | . | ? | . | 12µM* | . | .
N#Cc1ccc(-c2cccs2)nc1SCc1ccc(Cl)cc1Cl | . | -16% | . | 3% | . | .
CCOc1ccc(/C=C/c2nc(C#N)c(N3CCC(C)CC3)o2)cc1 | . | 2% | . | 4% | . | .
COc1ccc(NC(=O)CN(C)C(=O)CNC(=O)c2sc3ccccc3c2Cl)cc1 | ? | . | ? | 3µM* | ? | ?
Cc1cccc(/N=C/c2c(O)[nH]c3ccccc23)n1 | ? | ? | ? | 4.3µM* | ? | 3.5µM*
COc1cccc(/C=N/Nc2nc3ccccc3[nH]2)c1O | 4.1µM* | . | -24% | 2.7µM* | ? | -16%
CN1CCc2cc3c(c4c2[C@H]1[C@H](O)c1ccccc1-4)OCO3 | -2% | 27% | -4% | 5% | 6% | -5%
CC(C)N1C(=O)C(Cc2nc3ccccc3c(=O)n2-c2ccccc2)c2ccccc21 (centres undefined) | -2% | -3% | 1% | 4% | 3% | 6%
N#Cc1ccc2c(c1)C[C@]1(c3ccsc3)Oc3c(c(=O)oc4ccccc34)C2O1 | . | . | -1%[1.84 µM] | 3.1µM* | . | -4%[1.84 µM]
COc1ccc(OC)c(NC(=O)c2ccc3c(Cl)c4c(nc3c2)CCCC4)c1 | . | 12% | . | -19% | . | .
O=C(Nc1ccc2nsnc2c1)NC1CCCCC1 | ? | ? | 2.2µM* | 6.7µM* | ? | 1.4µM*
c1ccc(-c2nnc(N3CCN(c4ccccn4)CC3)c3ccccc23)cc1 | 13µM* | . | -2% | -7% | -34% | -1%
CCCC(=O)Nc1nc(-c2ccc(Cl)s2)cs1 | 0% | -13% | ? | ? | 4% | ?
COc1ccc(NC(=O)/C=C/c2ccccc2)c([N+](=O)[O-])c1 | ? | 10µM* | ? | ? | ? | 3.2µM*
SMILES | ELG1 DNA repair | SMN2 splice enh | NPC1 prom act | FLuc counter | ELG1 genotox | Rab9 promoter act
CC1=C(C(=O)OC2CCCC2)C(c2ccc(F)cc2F)CC(=O)N1 (centres undefined) | . | -15% | . | 0% | . | .
CCOC(=O)c1ccc(NC(=O)c2c(C)oc3nc(C)nc(N4CCCC4)c23)cc1 | . | . | . | 6% | . | .
CCOc1cc(/C=C2/SC(=Nc3ccccc3)N(Cc3cccnc3)C2=O)ccc1OCC#N | 18µM* | -50% | -2% | 1% | 1% | 2%
O=C(c1cc(COc2ccc(F)cc2F)on1)N1CC2C[C@@H]3CC1C[C@H](C2)C3 | ? | . | ? | 17µM* | 12% | ?
Oc1ccc(Cl)cc1N=Cc1sc2ccccc2c1Cl | ? | -17% | 2% | -17% | 29% | 1%
COc1cc2c(cc1NC(=O)c1ccccc1F)CCCC2 | ? | 22µM* | 7% | 11µM* | ? | ?
CCN(CC)S(=O)(=O)c1ccc(C)c(NC(=O)Cn2c(=O)cnc3ccccc32)c1 | ? | -32% | -5% | -6% | -6% | 4%
O=C(CSc1nnc(SCc2ccc(Cl)cc2)s1)N/N=C/c1ccccc1C(=O)O | 19% | . | 4% | 11µM* | 0% | 2%
CCc1nnc(N/N=C/c2ccccc2F)n1N | -28% | -36% | 5% | 5% | 0% | 11%
CCc1ccc(-c2nc(CSCC(=O)NC3CC3)c(C)o2)cc1 | -7% | . | -15% | 19µM* | 2% | -29%
CC(C(=O)Nc1cccc(S(=O)(=O)N2CCOCC2)c1)N1CCN(c2ccc(F)cc2)CC1 (centres undefined) | ? | -28% | -3% | -1% | -3% | -4%
COc1ccc(-c2c(C)c3cc(OC(=O)N4CCOCC4)ccc3oc2=O)cc1OC | . | . | . | 3% | . | .
O=C1c2ccccc2-c2ccc(C(=O)N3CCCCC3)cc21 | ? | 12% | ? | 27µM* | ? | ?
O=C1c2ccccc2C(=O)N1CCCCSc1nc2ccccc2c(=O)n1CCCN1CCOCC1 | 21µM* | -11% | 0% | 1% | -10% | -4%
